Experimental data: PubChem BioAssay
Calls of active or inactive are those of the source.

Key:
[1] = small molecules captured by biotinylated probe aFSTL3 – biochemical, small-molecule microarray, fluorescence 635/667, stem cell growth factor project, primary screen (AID 1064); conditions: higher = more signal;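 note: measures binding of the biotinylated anti-FSTL3 antibody to printed compounds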
[2] = binders from COS7 lysate, DM2A8 probe, primary screen, torsin A project, cell lysate, small-molecule microarray, fluorescence 635/667 (AID 1065); conditions: higher = more signal, COS7 lysate expressing mutant human TOR1A
[3] = small molecules captured by biotinylated probe aFGF2 – biochemical, small-molecule microarray, fluorescence 635/667, stem cell growth factor project, primary screen (AID 1067); conditions: higher = more signal;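 note: measures binding of biotinylated aFGF2 protein to printed compounds on slides; z-score merges feature fluorescence and signal-to-noise across triplicate slides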
[4] = small molecules captured by biotinylated probe aFGF10 – biochemical, small-molecule microarray, fluorescence 635/667, stem cell growth factor project, primary screen (AID 1071); conditions: higher = more signal;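 note: score merges 667 nm spot intensity and signal to noise from triplicate slides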
[5] = target: Neurogenic locus notch homolog protein 2 (Homo sapiens) (UniProt Q04721); assay: small molecules binding Notch2 protein – biochemical, small-molecule microarray, 635 nm fluorescence, stem cell growth factors, primary screen (AID 1073); conditions: higher = more signal
[6] = target: Pro-neuregulin-1, membrane-bound isoform (Homo sapiens) (UniProt Q02297); assay: small molecules binding neuregulin-1 protein – biochemical, small-molecule microarray, fluorescence 635/667, psychiatric disease protein project, primary screen (AID 1075); conditions: NRG1 binding, 635 nm fluorescence, higher = more signal;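 note: score combines 667 nm spot fluorescence with signal to noise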
[7] = tested on: Neuregulin-1 EGF-like domain; assay: small molecules binding NRG1 EGF domain – biochemical, small-molecule microarray, 635 nm fluorescence, primary screen (AID 1081); conditions: higher = more signal;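 note: binding of the protein to compounds printed on small-molecule microarray slides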
[8] = FRG1 expression reporter modulators in myotubes – cell-based, C2C12 myotubes, firefly/Renilla luciferase, luminescence, FRG1 inhibition for FSHD, primary screen (AID 1084); conditions: FRG1 promoter luciferase, higher = more signal, called active from +8 up or from −8 down
[9] = small molecules captured by biotinylated probe aFST – biochemical, small-molecule microarray, fluorescence 635/667, stem cell growth factor project, primary screen (AID 1086); conditions: higher = more signal;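 note: score merges 667 nm fluorescence with signal-to-noise of each printed compound spot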
[10] = binders of probe aHhip on microarray, primary screen, stem cell growth factor project, biochemical, small-molecule microarray, fluorescence 635/667 (AID 1087); conditions: higher = more signal;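 note: score merges spot fluorescence at 667nm with spot signal to noise ratio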

Pro-neuregulin-1, membrane-bound isoform (Homo sapiens), sequence (Q02297 whole entry, looked up, the tested form may be a part, canonical isoform): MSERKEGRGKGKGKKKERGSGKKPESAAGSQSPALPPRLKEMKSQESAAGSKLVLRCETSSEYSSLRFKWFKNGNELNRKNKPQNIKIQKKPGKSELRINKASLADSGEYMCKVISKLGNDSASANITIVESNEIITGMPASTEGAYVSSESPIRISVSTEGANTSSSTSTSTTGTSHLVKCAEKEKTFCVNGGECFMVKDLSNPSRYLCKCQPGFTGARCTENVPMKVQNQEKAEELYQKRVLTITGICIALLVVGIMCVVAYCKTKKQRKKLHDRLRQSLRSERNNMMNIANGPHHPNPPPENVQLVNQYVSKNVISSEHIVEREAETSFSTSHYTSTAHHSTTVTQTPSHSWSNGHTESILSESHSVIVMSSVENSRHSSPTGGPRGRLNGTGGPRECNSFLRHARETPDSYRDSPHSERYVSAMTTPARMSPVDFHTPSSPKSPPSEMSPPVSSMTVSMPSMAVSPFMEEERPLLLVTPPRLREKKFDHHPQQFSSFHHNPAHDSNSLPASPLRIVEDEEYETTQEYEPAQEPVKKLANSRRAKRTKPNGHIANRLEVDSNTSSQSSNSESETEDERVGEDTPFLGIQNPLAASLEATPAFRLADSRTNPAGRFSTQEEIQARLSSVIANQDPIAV
Neurogenic locus notch homolog protein 2 (Homo sapiens), sequence (Q04721 whole entry, looked up, canonical isoform): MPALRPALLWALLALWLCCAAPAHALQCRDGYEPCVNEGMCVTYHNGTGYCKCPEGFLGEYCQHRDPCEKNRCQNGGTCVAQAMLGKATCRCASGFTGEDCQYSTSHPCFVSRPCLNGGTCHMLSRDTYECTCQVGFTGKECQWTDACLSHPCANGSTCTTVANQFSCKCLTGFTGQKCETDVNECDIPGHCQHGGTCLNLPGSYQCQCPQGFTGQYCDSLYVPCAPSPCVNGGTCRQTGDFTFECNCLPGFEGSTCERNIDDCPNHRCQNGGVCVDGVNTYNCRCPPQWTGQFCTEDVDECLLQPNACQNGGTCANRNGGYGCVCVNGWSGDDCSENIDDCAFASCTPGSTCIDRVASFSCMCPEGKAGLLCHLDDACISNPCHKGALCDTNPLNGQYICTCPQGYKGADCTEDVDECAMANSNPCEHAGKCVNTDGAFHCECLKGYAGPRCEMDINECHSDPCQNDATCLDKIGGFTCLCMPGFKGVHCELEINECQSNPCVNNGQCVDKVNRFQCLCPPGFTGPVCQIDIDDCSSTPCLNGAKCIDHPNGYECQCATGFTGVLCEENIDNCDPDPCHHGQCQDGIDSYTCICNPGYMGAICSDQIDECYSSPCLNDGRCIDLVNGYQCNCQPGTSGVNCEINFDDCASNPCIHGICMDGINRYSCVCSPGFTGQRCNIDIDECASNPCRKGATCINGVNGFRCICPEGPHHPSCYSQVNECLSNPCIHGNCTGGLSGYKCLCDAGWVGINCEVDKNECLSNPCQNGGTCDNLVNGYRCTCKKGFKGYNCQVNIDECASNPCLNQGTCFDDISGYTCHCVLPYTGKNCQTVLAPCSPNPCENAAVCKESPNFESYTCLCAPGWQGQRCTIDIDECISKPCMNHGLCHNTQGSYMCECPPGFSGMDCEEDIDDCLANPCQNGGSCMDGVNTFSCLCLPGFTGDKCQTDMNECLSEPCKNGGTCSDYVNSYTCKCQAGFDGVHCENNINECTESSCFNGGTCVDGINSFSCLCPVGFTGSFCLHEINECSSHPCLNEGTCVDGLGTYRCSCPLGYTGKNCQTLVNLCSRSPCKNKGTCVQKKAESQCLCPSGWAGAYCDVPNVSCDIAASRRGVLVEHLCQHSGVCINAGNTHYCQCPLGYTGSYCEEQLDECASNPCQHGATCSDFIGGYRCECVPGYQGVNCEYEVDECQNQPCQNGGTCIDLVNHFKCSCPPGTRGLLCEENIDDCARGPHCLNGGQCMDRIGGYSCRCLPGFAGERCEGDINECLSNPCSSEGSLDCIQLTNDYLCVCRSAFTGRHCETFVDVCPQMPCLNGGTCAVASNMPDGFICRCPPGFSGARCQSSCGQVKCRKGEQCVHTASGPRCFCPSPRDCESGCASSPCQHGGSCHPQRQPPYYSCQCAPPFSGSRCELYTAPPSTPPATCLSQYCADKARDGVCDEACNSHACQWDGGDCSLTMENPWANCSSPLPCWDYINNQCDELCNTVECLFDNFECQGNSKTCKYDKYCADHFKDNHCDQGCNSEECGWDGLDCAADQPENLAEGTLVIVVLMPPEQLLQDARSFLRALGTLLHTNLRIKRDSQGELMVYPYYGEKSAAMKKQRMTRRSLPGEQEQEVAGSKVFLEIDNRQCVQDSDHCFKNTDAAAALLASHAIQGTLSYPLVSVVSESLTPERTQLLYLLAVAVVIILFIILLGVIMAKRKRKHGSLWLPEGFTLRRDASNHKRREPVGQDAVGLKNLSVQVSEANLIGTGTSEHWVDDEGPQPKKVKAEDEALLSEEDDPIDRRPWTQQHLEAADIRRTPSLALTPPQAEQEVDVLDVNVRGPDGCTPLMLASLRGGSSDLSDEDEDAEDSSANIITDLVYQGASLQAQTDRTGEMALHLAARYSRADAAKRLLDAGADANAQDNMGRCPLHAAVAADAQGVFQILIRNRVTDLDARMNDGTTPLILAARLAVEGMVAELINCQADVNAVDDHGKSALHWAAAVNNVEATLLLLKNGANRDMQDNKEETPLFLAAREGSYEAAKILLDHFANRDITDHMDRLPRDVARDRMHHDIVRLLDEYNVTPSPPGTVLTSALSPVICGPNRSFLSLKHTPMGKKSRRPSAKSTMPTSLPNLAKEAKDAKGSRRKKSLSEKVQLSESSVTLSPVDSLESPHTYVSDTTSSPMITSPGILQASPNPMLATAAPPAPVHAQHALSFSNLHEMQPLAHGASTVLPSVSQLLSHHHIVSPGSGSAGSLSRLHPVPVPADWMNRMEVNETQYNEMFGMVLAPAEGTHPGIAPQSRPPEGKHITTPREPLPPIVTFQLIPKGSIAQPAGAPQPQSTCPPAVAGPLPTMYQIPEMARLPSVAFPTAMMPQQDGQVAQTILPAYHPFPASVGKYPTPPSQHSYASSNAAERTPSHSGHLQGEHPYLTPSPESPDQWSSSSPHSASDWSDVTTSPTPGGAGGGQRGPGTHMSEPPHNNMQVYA

| SMILES | composite z-score [1] | composite z-score [2] | composite z-score [3] | composite z-score [4] | composite z-score [5] | composite z-score [6] | composite z-score [7] | z-score [8] | composite z-score [9] | composite z-score [10] |
| --- | --- | --- | --- | --- | --- | --- | --- | --- | --- | --- |
| CC(C)N1C(=O)c2ccccc2[C@@H](C(=O)NCCCN(C)C)[C@@H]1c1ccc(CO)cc1 | 0.878 | -0.194 | -0.0502 | -0.086 | 0.102 | 1.78 | 1.11 | 0.0159 (inactive) | 0.908 | 0.0066 |
| COC(=O)C1=CC(CCCO)=CC(C2CC2)N(Cc2sc3ccccc3c2Cl)C=C1C(=O)OC (stereo not given) | -0.0356 | 0.43 | 0.0216 | 0.889 | 1.44 | 1.98 | 1.08 | -1.73 (inactive) | 1.1 | -0.266 |
| C=C(COC)C(=O)CC[C@H](OC(C)=O)c1cccc(OCCO)c1 | -0.0206 | 1.66 | -0.0767 | 0.553 | -0.844 | -0.13 | -0.208 | 0.39 (inactive) | -0.392 | -0.291 |
| Cc1ccc(S[C@]2(C(=O)NCC(C)C)CC(=O)N(Cc3ccccc3Cl)[C@@H]2c2ccc(CO)cc2)cc1 | 1.27 | -0.48 | -0.151 | -0.584 | -1.36 | -0.612 | -0.232 | -2.55 (inactive) | -0.982 | -0.284 |
| C=CC[C@@]1(C(=O)NCC(O)CO)N=C(c2ccc(OCCCO)cc2)O[C@@H]1c1ccccc1N=[N+]=[N-] (stereo not given in full) | 0.638 | 1.22 | 0.0485 | 0.12 | 0.579 | 1.71 | 1.3 | 3.08 (inactive) | 1.39 | 0.158 |
| CC(=O)NCCCC[C@@H]1NC(=O)[C@@H]2C[C@H](C(=O)NCCCCN(C)C)[C@H](c3ccc(O)cc3)N2C1=O | 0.641 | -0.241 | -0.168 | -0.971 | -1.09 | -0.463 | 0.939 | -0.816 (inactive) | -0.0292 | 0.0373 |
| C=C[C@H](C)[C@@H](O)c1ccc(O)c2ccccc12 | -0.161 | -0.0359 | 0.126 | -0.749 | -1 | -0.329 | -0.158 | -0.202 (inactive) | -1.03 | 0.0274 |
| COCCOC(=O)N1C(=O)[C@@]2(c3cc(C#CCCO)ccc31)[C@H](C(=O)NC[C@H](O)c1ccccc1)[C@H]1C(=O)O[C@H](c3ccccc3)[C@H](c3ccccc3)N1[C@@H]2c1ccc(O)cc1 | -0.221 | 0.464 | -0.0058 | 0.627 | 0.026 | 1.48 | 1.21 | -1.04 (inactive) | 0.0399 | -0.134 |
| COCCOC(=O)N1C(=O)[C@@]2(c3ccccc31)[C@H](c1ccc(O)cc1)N1[C@H](c3ccccc3)[C@H](c3ccccc3)OC(=O)[C@H]1[C@@H]2C(=O)N1CCc2cc(OC)c(OC)cc2C1 | 0.21 | 0.0749 | 0.0631 | 0.691 | 1.15 | 1.08 | 0.938 | -1.47 (inactive) | 1.05 | -0.179 |
| [N-]=[N+]=Nc1ccccc1C[C@]1(C(=O)NCCN2CCOCC2)N=C(c2ccc(OCCCO)cc2)O[C@H]1c1ccccc1 | -0.283 | 0.309 | -0.085 | 0.271 | 1.05 | 1.07 | 1.25 | -0.897 (inactive) | 0.892 | 0.0373 |
| COC(=O)[C@@]1(Cc2ccc(OC)cc2)[C@H]2c3cc(C(=O)N4CCCC4)n(CCc4c[nH]c5cc(F)ccc45)c3C[C@H]2CN1C(=O)c1ccccc1 | 0.785 | 0.209 | 0.0181 | 0.71 | 1.76 | 2.12 | 1.18 | -0.87 (inactive) | 2.35 | 0.28 |
| COCCOC(=O)N1C(=O)[C@@]2(c3cc(C#Cc4ccc(OC)cc4)ccc31)[C@H](C(=O)N1CCN(c3ncccn3)CC1)[C@H]1C(=O)O[C@H](c3ccccc3)[C@H](c3ccccc3)N1[C@@H]2c1ccc(O)cc1 | 0.104 | 0.0053 | -0.144 | 0.464 | -0.202 | 0.169 | 0.542 | -1.3 (inactive) | 0.218 | -0.0994 |
| COCCOC(=O)N1C(=O)[C@@]2(c3cc(C#CCC(C(=O)OC)C(=O)OC)ccc31)[C@H](C(=O)N1CCN(c3ncccn3)CC1)[C@H]1C(=O)O[C@H](c3ccccc3)[C@H](c3ccccc3)N1[C@@H]2c1ccc(OCCO)cc1 | -0.462 | 0.185 | -0.0293 | 0.0875 | 0.213 | 0.386 | 1.06 | -0.644 (inactive) | 0.0723 | -0.0088 |
| CCOC(=O)C[C@H]1[C@H](OC(=O)c2ccc(C(=O)c3ccccc3)cc2)[C@@H](NC(=O)C2CCCCC2)c2cc(OCCCO)ccc2N1C(=O)c1ccccc1 | -0.379 | -0.248 | -0.0478 | 0.494 | 1.02 | 0.857 | 0.95 | -0.541 (inactive) | 0.253 | 0.682 |
| CN1C=C(C(=O)OCCS(C)(=O)=O)C(C(=O)OCCS(C)(=O)=O)=CC(CCCO)=CC1C1CC1 (stereo not given) | -0.135 | 0.0461 | -0.128 | 0.427 | 0.213 | 1.04 | 1.25 | -0.483 (inactive) | -0.0228 | -0.0618 |
| O=C1O[C@H](c2ccccc2)[C@H](c2ccccc2)N2[C@H]1[C@@H](C(=O)O)[C@]1(C(=O)Nc3ccc(C#CC4=CCCCC4)cc31)[C@H]2c1ccc(OCCO)cc1 | -0.0152 | 0.651 | -0.0438 | 1.09 | 1.44 | 1.77 | 1.34 | 0.448 (inactive) | 1.03 | -0.0672 |
| CC(=O)C1=CCC(c2ccccc2)N(S(=O)(=O)c2ccc(C)cc2)C1 (stereo not given) | 0.174 | 0.453 | 0.0592 | 0.679 | 0.691 | 0.628 | 1.23 | -2.72 (inactive) | 0.57 | -0.0142 |
| CC(C)(C)OC(=O)CC[C@@]1(C(=O)O)N=C(c2ccc(OCCCO)cc2)O[C@@H]1c1ccccc1N=[N+]=[N-] | 1.09 | 1.56 | 0.0918 | 1.11 | 0.984 | 1 | 1.15 | 6.94 (inactive) | 0.457 | -0.277 |
| C=C[C@H](COC(C)=O)N(Cc1ccc(OC(C)=O)c(OC)c1)S(=O)(=O)c1ccc(Br)cc1 | -0.0411 | 1.46 | 0.125 | 0.311 | 0.86 | 0.785 | 1.14 | -3.46 (inactive) | 0.413 | -0.0024 |
| COCCOC(=O)N1C(=O)[C@@]2(c3cc(C#CCNC(N)=O)ccc31)[C@H](c1ccc(OCCO)cc1)N1[C@H](c3ccccc3)[C@H](c3ccccc3)OC(=O)[C@H]1[C@@H]2C(=O)N1CCc2cc(OC)c(OC)cc2C1 | 0.187 | -0.0389 | -0.051 | 0.164 | 0.638 | 0.156 | 0.371 | 1.08 (inactive) | 0.883 | 0.327 |
| CC(C)CNC(=O)[C@@]1(c2ccc([N+](=O)[O-])cc2)CC(=O)N(CC23CC4CC(CC(C4)C2)C3)[C@@H]1c1ccc(CO)cc1I | 0.483 | 0.699 | -0.0226 | 0.26 | 1.34 | 0.168 | 1.29 | -1.52 (inactive) | 0.283 | -0.0994 |
| [N-]=[N+]=Nc1ccccc1[C@@H]1OC(c2ccc(OCCCO)cc2)=N[C@]1(CCS(=O)(=O)c1ccccc1)C(=O)N1CCOCC1 | 0.712 | 0.274 | 0.269 | 1.09 | 1.62 | 1.95 | 1.24 | -0.246 (inactive) | 1.89 | -0.123 |
| C=CCNC(=O)[C@@H]1[C@H]2C(=O)O[C@H](c3ccccc3)[C@H](c3ccccc3)N2[C@H](c2ccccc2OCCO)[C@@]12C(=O)Nc1ccc(C#CC3=CCCCC3)cc12 | -0.098 | 0.571 | 0.0368 | 0.865 | 1.25 | 0.948 | 1.12 | 0.0472 (inactive) | 0.639 | 0.134 |
| C[N+](C)(C)CCCCCCNC(=O)[C@H]1C[C@H]2C(=O)N3CCC[C@H]3C(=O)N2[C@H]1c1ccc(O)cc1 | 0.159 | 1.01 | -0.116 | -0.0314 | -0.967 | 1.96 | 1.37 | 3.58 (inactive) | -0.106 | -0.0618 |
| COc1cc(C(O)C2C=CC3C(=O)N(c4ccccc4)C(=O)C3N2Nc2ccc(C#N)cc2)cc(OC)c1OC (stereo not given) | 0.606 | 0.226 | 0.179 | 1.14 | 1.67 | 2.18 | 1.41 | 0.209 (inactive) | 1.77 | 0.295 |
| CO[C@H]1O[C@H](CO)[C@@H](OC(=O)Nc2ccc3c(c2)OCO3)[C@H](OC(=O)Nc2ccccc2)[C@H]1OC(=O)Nc1ccccc1 | -0.142 | 0.436 | 0.0166 | 1 | 0.828 | 1.12 | 1.35 | 2.74 (inactive) | 0.697 | -0.0645 |
| [N-]=[N+]=NCc1ccccc1C[C@@]1(C(=O)N2CCOCC2)N=C(c2ccc(OCCCO)cc2)O[C@@H]1c1ccccc1CN=[N+]=[N-] | 0.998 | 0.232 | 0.266 | 1.01 | 1.52 | 1.91 | 1.37 | -3.63 (inactive) | 1.57 | 0.156 |
